Molecules are shown by their SMILES. Several values for one entry are separate records, joined by “and”; a condition that tells them apart may be missing. Equal entries are not always repeated. About 83,000 compounds went through this panel and 20% of them were active in at least one assay; those are over-represented in the sample as a whole.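 Each cell line was grown in a 96-well plate and treated with one concentration of compound for 48 hours. Values below 10 were considered active.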 A number with no mark means an inactive call. Activity calls are given as the source filed them.

This assay concerns MDA-MB-468 breast. The assay is described as follows: NCI-60 one-dose screen, 48 h (100 = growth as untreated, 0 = no growth, -100 = all killed). To be noted: 10 µM unless noted.
As to `CCCc1cc2c(=O)c(C(=O)OC)c[nH]c2cc1N(CC)CC`, the growth was 119%.

`CCOC(=O)c1[nH]c2c(c1C)-c1[nH]c(=O)c(S(=O)(=O)c3ccccc3)cc1SC2`: the growth was 23.9% [100 µM].

In the case of `CCOC(=O)C(=CCC(C)C)C(=O)OCC`, the growth was 98%.

Take `CCCCOc1nc2ccccc2cc1C1CNC(=O)c2ccccc2N1` (stereo not given): the growth is -1.81% (active).

Take `C#CCN1C(=O)c2ccccc2N(CC#C)C12CCN(Cc1cn(CC(=O)Nc3ccccc3C(N)=O)nn1)CC2`: the growth was 72.6%.

Take `COc1ccc(-c2nc3c(N)c(CO)c(C)nc3o2)cc1`: the growth was 67.5%.

For the compound `Cc1ccc(NC(=O)c2nc(S(C)(=O)=O)oc2-c2ccc(F)cc2)cc1Nc1ccc2ncn(C)c(=O)c2c1`, the growth is 16.8%.

As for `Oc1ccc(CSc2nnc(-c3ccc(Br)cc3)n2-c2ccccc2)c2cccnc12`, the growth was 36.1%.

In the case of `CC[C@@H]1C(=O)N(C)c2cnc(Nc3ccc(C(=O)NC4CCC(N5CCN(CC6CC6)CC5)CC4)cc3OC)nc2N1C(C)C` (stereo not given in full), the growth was -54.1% (active).

On to `COc1cc(/C=C/C(=O)c2cccc(-n3cc(-c4cc(OC)c(OC)c(OC)c4)[nH]c3=O)c2)cc(OC)c1OC`, for which the growth was 27.7%.

Turning to `C[C@H]1c2[nH]c3ccccc3c2C[C@H]2C(=O)N(CCCCCCC(=O)NO)CC(=O)N21`, the growth is 60.3%.

Consider `CCN(CC)c1ccc(NC2=C(Cl)C(=O)c3nc(C)ccc3C2=O)cc1`, for which the growth is -45% (active).

For the compound `CCOc1ccc2c(S(=O)(=O)O)cccc2c1[N+](=O)[O-]`, the growth was 104% and 106%.

With `O=C(CCCCCCNC(=O)c1csc(Br)n1)NO`, the growth is 26.6%.

Turning to `COc1cc(CNC(=O)CSc2nc3ccccc3c(=O)n2Cc2cc(OC)c(OC)c(OC)c2)cc(OC)c1OC`, the growth is 91.7%.

In the case of `COC(=O)c1cnc2c(c1)Oc1ccccc1-c1ccnn1-2`, the growth is 101%.

On to `C=Cc1cnc(Nc2ccc(OC)cc2)nc1NCCCNC(=O)C1CCC1`, for which the growth is 46.4%.

As for `CCCCCOc1ccc(/C=N/Nc2cc(C)nc3ccc(Cl)cc23)cc1`, the growth is -29% (active).

On to `COc1ccc(C(=O)C(C)C)c2ccccc12`, for which the growth was 102%.

Take `O=S(=O)(Nc1ccccc1Cl)c1ccc(-c2cnc(C3CC3)o2)cc1`: the growth is 6.43% (active).

Consider `CCOC(=O)c1cc2c(n1Cc1ccccc1)-c1oncc1CCC2`, for which the growth is 60.2%.

For the compound `COc1ccc([C@H]2[C@H](O)C(=O)N2c2cc(OC)c(OC)c(OC)c2)cc1O`, the growth was 5.56% (active).

Take `Cc1ccc(C(=O)NN2C(=O)CSC2c2cccc([N+](=O)[O-])c2)cn1` (stereo not given): the growth was 105%.

As for `CN1CCN(c2ccc(Nc3ncc(C(N)=O)c(NCCCNC(=O)C4CCC4)n3)cc2)CC1`, the growth was 6.58% (active).

In the case of `Cc1nn(-c2ccccc2)c2c1N=c1s/c(=C\c3cn(-c4ccccc4)nc3-c3ccc(Cl)cc3)c(=O)n1C(C)N2` (stereo not given), the growth is 86.6%.

`[O-]/[N+](=C\c1ccc(-n2cc(Cc3ccccc3Cc3cn(-c4ccc(/C=[N+](/[O-])c5ccccc5)cc4)nn3)nn2)cc1)c1ccccc1`: the growth is 96.6%.

For `Cc1cccc(N=Cc2ccccc2O)c1C`, the growth was 103%.

With `COc1cccc(NC(=O)c2sc3nc4c(cc3c2N)C(=O)CCC4)c1`, the growth is 49.5%.

For `COc1ccc(/C=C/C(=O)c2c(C)nc3ccccc3c2/C=C/c2ccccc2)cc1O`, the growth was 40.1%.

On to `O=C(NNC(=S)Nc1ccccc1)c1ccncc1`, for which the growth was 122%.

On to `O=C1/C(=C/c2ccccn2)CCc2ccccc21`, for which the growth was 98.4%.

For the compound `CCc1ccc(Cc2cnc(NC(=O)c3cc(C)oc3C)s2)cc1`, the growth is 9.5% (active).

On to `CCOC(=O)c1[nH]c(=O)c2c(C)nc(-c3ccccc3)cc2c1O`, for which the growth is 92.9%.

As for `CC(C)(CCCN=C(N)Nc1ccc(Cl)cc1)c1ccc(F)cc1`, the growth was 16.1%.

For `COc1ccc2c(c1)CCNC21C(=O)Nc2c(Br)cc(Br)cc21` (stereo not given), the growth is 137%.

As to `COC(=O)c1ccc(C(=O)Nc2ccccc2N)cc1`, the growth is 44%.

Consider `NC(=O)c1ccc(NC(=O)c2oc3ccccc3c2-c2cnn(-c3ccccc3)c2)cc1`, for which the growth was 24.2% [50 µM].

As to `CC(=O)Nc1ccc2c(c1)c(NC(C)=O)nn2C(=O)Nc1ccc(Cc2ccccc2)cc1`, the growth was 80.1%.

Take `C=CCn1c(SCC(=O)c2ccc(Br)cc2)nnc1-c1c[nH]c2ccccc12`: the growth was 86.9%.

Turning to `CCN(CC)c1ccc(/C=C/C2=[N+](C)c3ccccc3C2(C)C)c(C)c1`, the growth is -9.14% (active).

The values above are taken from PubChem BioAssay (NCI).
